Records with an inconclusive call do not appear. Activity calls are given as the source filed them. The calls were made as follows, unless noted: active = hit-call score of the fitted dose curve at least 0.9, where 1 is the maximum; inactive = score below 0.9.
Experiments:
[1] = target: Glucocorticoid receptor (Homo sapiens) (UniProt P04150); experiment: ATG_GR_TRANS: Attagene TRANS-FACTORIAL HepG2 Assay for human Glucocorticoid Receptor (GR) (AID 2282978; active = hit-call score of the fitted dose curve at least 0.9, where 1 is the maximum;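 also: activators score as hits since higher reporter transcript over DMSO is fitted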); conditions: HepG2 Attagene TRANS GR reporter, mRNA transcription
Procedure, shortened: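 Transiently transfected HepG2 cells express chimeric NR-GAL4 proteins acting on GAL4-UAS reporter units. Compounds are applied for 24 h. mRNA induction over DMSO is measured by capillary electrophoresis.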

[2] = ATG_M_32_TRANS: Attagene TRANS-FACTORIAL HepG2 Assay for M32 Transcription Factor (Internal Marker) (AID 2282984; active = hit-call score of the fitted dose curve at least 0.9, where 1 is the maximum;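 also: transcript level of a background control reporter unit measured by RT-PCR and capillary electrophoresis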); conditions: HepG2 Attagene TRANS M32 internal marker reporter
Procedure, shortened: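 Measures reporter mRNA induction in human HepG2 liver cells after 24 h chemical treatment. Transcripts from transiently transfected GAL4-UAS reporter units are amplified, fluorescently labelled and sized by capillary electrophoresis; gain of signal relative to DMSO.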

[3] = target: Transcriptional activator Myb (Homo sapiens) (UniProt P10242); experiment: ATG_Myb_CIS: Attagene CIS-FACTORIAL HepG2 Assay for human Myeloblastosis (Myb) Proto-Oncogene Transcription Factor (AID 2282986); conditions: HepG2 Attagene CIS-FACTORIAL Myb reporter transcription; actives raise or lower the signal
Procedure, shortened: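 Using HepG2 liver cells bearing transiently transfected cis-promoter reporter constructs, the assay measures induction or loss of reporter mRNA after 24 hours of dosing. Detection used fluorescently labeled RT-PCR products separated by capillary electrophoresis.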

[4] = target: Nuclear respiratory factor 1 (Homo sapiens) (UniProt Q16656); experiment: ATG_NRF1_CIS: Attagene CIS-FACTORIAL HepG2 Assay for human Nuclear Respiratory Factor 1 (NRF1) Orphan Gene (AID 2282987); conditions: HepG2 NRF1 cis-element reporter, Attagene multiplex; actives raise or lower the signal
Procedure, shortened: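 Reporter mRNA induction or loss in HepG2 cells after 24 h dosing; cis-regulated reporter constructs report endogenous transcription-factor activity. Quantified by RT-PCR/capillary electrophoresis fluorescence, DMSO-referenced.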

[5] = ATG_NFI_CIS: Attagene CIS-FACTORIAL HepG2 Assay for human Nuclear Factor I (NFI) (AID 2282989); conditions: HepG2 cis-regulatory reporter, NFI response element transcription; actives raise or lower the signal
Procedure, shortened: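 Endogenous TF activity in HepG2 cells transiently transfected with cis-element-driven multiplexed reporter units, read 24 h after dosing. Reporter mRNA quantified by RT-PCR, 6-FAM labelling, HpaI digestion and capillary electrophoresis; bidirectional fit versus DMSO.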

[6] = target: Myc proto-oncogene protein (Homo sapiens) (UniProt P01106); experiment: ATG_Myc_CIS: Attagene CIS-FACTORIAL HepG2 Assay for human Myelocytomatosis (Myc) Proto-Oncogene Transcription Factor (AID 2282990); conditions: HepG2, Attagene cis-reporter transcription factor activity; actives raise or lower the signal
Procedure, shortened: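 HepG2, transient MRTU transfection (cis promoters, endogenous TFs); 24 h dosing; TriZol RNA → oligo(dT) RT → PCR → 6-FAM primer extension → HpaI cut → CE. Bidirectional fit vs DMSO.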

[7] = ATG_NF_kB_CIS: Attagene CIS-FACTORIAL HepG2 Assay for human Nuclear Factor Kappa B (NF-kB) (AID 2282991); conditions: HepG2 Attagene cis-factorial NF-kB reporter mRNA; actives raise or lower the signal
Procedure, shortened: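 DMSO served as negative control and baseline for bidirectional curve fitting. Transiently transfected HepG2 cells were dosed for 24 h, then reporter transcripts were measured by RT-PCR with capillary electrophoresis detection.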

[8] = ATG_NRF2_ARE_CIS: Attagene CIS-FACTORIAL HepG2 Assay for human Nuclear Factor Erythroid 2 Related Factor 2 (NFR2) response to Antioxidant Response Elements (ARE) (AID 2282992); conditions: HepG2 Attagene ARE/NRF2 reporter, transcription factor activity; actives raise or lower the signal;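 as to AC50: reporter mRNA level measured by RT-PCR and capillary electrophoresis fluorescence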
Procedure, shortened: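 HepG2 cells transiently transfected with multiplexed cis-regulated reporter transcription units measure endogenous transcription factor activity. Reporter mRNA at 24 h is quantified by RT-PCR, fluorescent labelling and capillary electrophoresis, with bidirectional fitting relative to DMSO.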

[9] = ATG_Oct_MLP_CIS: Attagene CIS-FACTORIAL HepG2 Assay for human Octamer-Binding Transcription Factor (Oct) (AID 2282993); conditions: HepG2 Attagene cis-factorial Oct reporter, mRNA; actives raise or lower the signal
Procedure, shortened: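 HepG2 cells transiently transfected with cis-element-driven reporter transcription units (endogenous TF activity); 24 h compound exposure. Reporter mRNA quantified by RT-PCR, 6-FAM labelling, HpaI digestion and capillary electrophoresis; bidirectional fit versus DMSO baseline.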

[10] = BSK_3C_TissueFactor: BioMAP Diversity Plus: 3C Assay for Tissue Factor Biomarker Activity (AID 2282997); conditions: BioMAP 3C HUVEC, tissue factor biomarker readout; actives raise or lower the signal
Procedure, shortened: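 Endothelial monolayers (human umbilical vein, primary) are dosed, incubated 24 h, and assayed for Tissue Factor by ELISA; DMSO serves as negative control for bidirectional fitting.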

[11] = BSK_3C_uPAR: BioMAP Diversity Plus: 3C Assay for Urokinase-type plasminogen activator receptor (uPAR) Biomarker Activity (AID 2282998); conditions: BioMAP 3C HUVEC, uPAR biomarker ELISA; actives raise or lower the signal
Procedure, shortened: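 Primary human umbilical vein endothelial cells, 3C system; surface uPAR measured by ELISA 24 h after dosing. Cytotoxicity via SRB total protein in parallel cultures; bidirectional fit against DMSO.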

[12] = BSK_3C_VCAM1: BioMAP Diversity Plus: 3C Assay for Vascular cell adhesion molecule 1 (VCAM1) Biomarker Activity (AID 2282999); conditions: BioMAP 3C HUVEC, VCAM1 ELISA, cytokine-stimulated; actives raise or lower the signal
Procedure, shortened: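 Endothelial cells from human umbilical vein are treated with test chemical. At 24 h, VCAM-1 is measured by ELISA, and responses in either direction are fitted relative to DMSO.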

[13] = BSK_4H_Eotaxin3: BioMAP Diversity Plus: 4H Assay for Eotaxin 3 Biomarker Activity (AID 2283000); conditions: primary human endothelial cells (HUVEC); actives raise or lower the signal;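 also: CCL26 protein level quantified by ELISA in parallel with SRB cytotoxicity check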
Procedure, shortened: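 ELISA quantitation of CCL26 (Eotaxin-3) protein from chemically dosed human vascular endothelial cells at 24 h; increases and decreases both scored relative to DMSO-treated baseline.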

[14] = target: human Peroxisome Proliferator-activated Receptor alpha (PPARa), PPARA (gene 5465) (UniProt Q07869); experiment: ATG_PPARa_TRANS: Attagene TRANS-FACTORIAL HepG2 Assay for human Peroxisome Proliferator-activated Receptor alpha (PPARa) (AID 2283001; active = hit-call score of the fitted dose curve at least 0.9, where 1 is the maximum;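 as to AC50: potency for gain of reporter signal over DMSO so agonist or activator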)
Procedure, shortened: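 Read-out is fluorescence of reporter cDNA fragments resolved by capillary electrophoresis after RT-PCR. Human HepG2 liver cells carried transfected PPARa-Gal4 chimera and GAL4-UAS reporter units, treated 24 h; activity scored as increase over DMSO.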

[15] = target: Bile acid receptor (Homo sapiens) (UniProt Q96RI1); experiment: ATG_FXR_TRANS: Attagene TRANS-FACTORIAL HepG2 Assay for Farnesoid X Receptor (FXR) (AID 2282979; active = hit-call score of the fitted dose curve at least 0.9, where 1 is the maximum;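 also: hits raise reporter mRNA above DMSO so AC50 marks FXR activation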); conditions: HepG2 Attagene TRANS FXR-GAL4 reporter transcription
Procedure, shortened: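 After 24 h chemical treatment of transfected HepG2 cells, GAL4-UAS reporter transcripts driven by an exogenous FXR-GAL4 fusion were measured by RT-PCR and capillary electrophoresis. Increases over DMSO were fitted.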

[16] = target: Oxysterols receptor LXR-beta (Homo sapiens) (UniProt P55055); experiment: ATG_LXRb_TRANS: Attagene TRANS-FACTORIAL HepG2 Assay for human Liver X Receptor beta (LXRb) (AID 2282981; active = hit-call score of the fitted dose curve at least 0.9, where 1 is the maximum); conditions: HepG2 Attagene TRANS GAL4-LXRb reporter, mRNA
Procedure, shortened: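 Transient transfection HepG2 (multiplexed RTUs, GAL4-UAS); NR-Gal4 chimera; 24 h exposure; RNA → RT-PCR → 6-FAM primer extension → HpaI → CE; increase vs DMSO.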

[17] = target: Hepatocyte nuclear factor 4-alpha (Homo sapiens) (UniProt P41235); experiment: ATG_HNF4a_TRANS: Attagene TRANS-FACTORIAL HepG2 Assay for human Hepatocyte Nuclear Factor 4 alpha (HNF4a) (AID 2282982; active = hit-call score of the fitted dose curve at least 0.9, where 1 is the maximum); conditions: HepG2 HNF4a transactivation reporter, mRNA readout
Procedure, shortened: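 Readout is fluorescent reporter-transcript fragments resolved by capillary electrophoresis after RT-PCR from HepG2 cells dosed for 24 h. Cells carried transfected GAL4-UAS reporter constructs measuring exogenous NR-GAL4 chimera activity; DMSO served as baseline.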

[18] = ATG_M_06_TRANS: Attagene TRANS-FACTORIAL HepG2 Assay for M06 Transcription Factor (Internal Marker) (AID 2282983; active = hit-call score of the fitted dose curve at least 0.9, where 1 is the maximum;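 also: reporter transcript level by RT-PCR then capillary electrophoresis fluorescence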); conditions: HepG2 Attagene TRANS M06 internal marker reporter
Procedure, shortened: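 Internal-marker background readout from a multiplexed TRANS reporter system in HepG2; 24 h dosing; mRNA induction quantified by RT-PCR plus capillary electrophoresis fluorescence; DMSO as negative control and baseline.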

[19] = target: Nuclear receptor subfamily 4 group A member 2 (Homo sapiens) (UniProt P43354); experiment: ATG_NURR1_TRANS: Attagene TRANS-FACTORIAL HepG2 Assay for human Nuclear Receptor Related Protein 1 (NURR1) (AID 2282985; active = hit-call score of the fitted dose curve at least 0.9, where 1 is the maximum); conditions: HepG2 Attagene TRANS reporter, mRNA readout
Procedure, shortened: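 Transient transfection of HepG2, human liver cells, with multiple GAL4-UAS reporter transcription units. Cells dosed 24 h, RNA isolated, reverse-transcribed, PCR-amplified, FAM-labelled, HpaI-digested, sized by capillary electrophoresis. DMSO served as negative control.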

[20] = target: Cellular tumor antigen p53 (Homo sapiens) (UniProt P04637); experiment: ATG_p53_CIS: Attagene CIS-FACTORIAL HepG2 Assay for human p53 Transcription Factor (AID 2282994); conditions: HepG2 p53 cis-element reporter, Attagene mRNA; actives raise or lower the signal
Procedure, shortened: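 HepG2 cells transiently transfected with multiplexed cis-regulated reporter transcription units read endogenous TF activity. After 24 h compound exposure, reporter mRNA was quantified by RT-PCR, fluorescent labelling, HpaI digestion and capillary electrophoresis; bidirectional fits versus DMSO baseline.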

Measured: AC50

Sequence of Nuclear respiratory factor 1 (Homo sapiens) (Q16656 whole entry, looked up): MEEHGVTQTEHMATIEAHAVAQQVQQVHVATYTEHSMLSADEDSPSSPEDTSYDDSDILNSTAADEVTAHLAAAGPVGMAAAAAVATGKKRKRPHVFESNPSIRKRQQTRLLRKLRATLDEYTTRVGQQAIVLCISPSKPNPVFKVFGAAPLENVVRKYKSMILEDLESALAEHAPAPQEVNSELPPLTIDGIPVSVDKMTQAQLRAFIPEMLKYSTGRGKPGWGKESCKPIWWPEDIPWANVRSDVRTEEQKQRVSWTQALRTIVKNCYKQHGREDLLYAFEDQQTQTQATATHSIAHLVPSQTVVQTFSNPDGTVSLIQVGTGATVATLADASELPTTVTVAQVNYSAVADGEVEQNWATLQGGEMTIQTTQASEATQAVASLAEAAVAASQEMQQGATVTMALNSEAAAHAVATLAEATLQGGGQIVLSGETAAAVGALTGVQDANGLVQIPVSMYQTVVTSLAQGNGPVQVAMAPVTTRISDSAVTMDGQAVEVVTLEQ
Sequence of human Peroxisome Proliferator-activated Receptor alpha (PPARa), PPARA (gene 5465) (Q07869 whole entry, looked up, the tested form may be a part): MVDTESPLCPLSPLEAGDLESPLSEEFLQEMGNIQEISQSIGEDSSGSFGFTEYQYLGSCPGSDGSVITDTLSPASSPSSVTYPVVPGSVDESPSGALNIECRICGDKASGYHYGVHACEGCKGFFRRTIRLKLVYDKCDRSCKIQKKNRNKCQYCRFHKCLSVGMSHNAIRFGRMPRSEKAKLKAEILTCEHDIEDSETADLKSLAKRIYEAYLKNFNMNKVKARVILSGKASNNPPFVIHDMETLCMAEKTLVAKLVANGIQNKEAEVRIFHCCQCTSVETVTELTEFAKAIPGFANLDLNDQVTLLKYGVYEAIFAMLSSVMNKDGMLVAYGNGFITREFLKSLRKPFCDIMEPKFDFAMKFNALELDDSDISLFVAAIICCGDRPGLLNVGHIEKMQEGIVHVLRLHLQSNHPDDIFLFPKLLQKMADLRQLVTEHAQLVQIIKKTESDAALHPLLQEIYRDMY
Sequence of Glucocorticoid receptor (Homo sapiens) (P04150 whole entry, looked up, the tested form may be a part): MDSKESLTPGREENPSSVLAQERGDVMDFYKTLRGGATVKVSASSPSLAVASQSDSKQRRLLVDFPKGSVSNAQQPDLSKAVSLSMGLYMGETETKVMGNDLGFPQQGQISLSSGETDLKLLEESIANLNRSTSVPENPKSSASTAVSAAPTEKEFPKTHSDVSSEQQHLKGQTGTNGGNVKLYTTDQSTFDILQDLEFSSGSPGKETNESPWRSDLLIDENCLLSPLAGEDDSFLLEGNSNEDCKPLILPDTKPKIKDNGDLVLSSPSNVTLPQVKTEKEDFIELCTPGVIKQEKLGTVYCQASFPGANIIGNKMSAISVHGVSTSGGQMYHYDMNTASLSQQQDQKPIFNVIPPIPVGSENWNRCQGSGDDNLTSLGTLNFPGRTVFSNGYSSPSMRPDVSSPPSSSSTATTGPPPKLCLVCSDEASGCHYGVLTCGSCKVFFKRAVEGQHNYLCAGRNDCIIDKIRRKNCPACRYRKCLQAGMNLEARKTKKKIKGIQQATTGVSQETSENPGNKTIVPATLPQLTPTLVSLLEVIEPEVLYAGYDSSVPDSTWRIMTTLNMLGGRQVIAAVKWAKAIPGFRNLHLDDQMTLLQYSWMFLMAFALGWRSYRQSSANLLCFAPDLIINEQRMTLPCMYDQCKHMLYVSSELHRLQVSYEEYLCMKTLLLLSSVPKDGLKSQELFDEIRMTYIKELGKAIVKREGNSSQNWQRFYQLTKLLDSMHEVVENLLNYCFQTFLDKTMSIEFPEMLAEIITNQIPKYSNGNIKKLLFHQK
Sequence of Transcriptional activator Myb (Homo sapiens) (P10242 whole entry, looked up): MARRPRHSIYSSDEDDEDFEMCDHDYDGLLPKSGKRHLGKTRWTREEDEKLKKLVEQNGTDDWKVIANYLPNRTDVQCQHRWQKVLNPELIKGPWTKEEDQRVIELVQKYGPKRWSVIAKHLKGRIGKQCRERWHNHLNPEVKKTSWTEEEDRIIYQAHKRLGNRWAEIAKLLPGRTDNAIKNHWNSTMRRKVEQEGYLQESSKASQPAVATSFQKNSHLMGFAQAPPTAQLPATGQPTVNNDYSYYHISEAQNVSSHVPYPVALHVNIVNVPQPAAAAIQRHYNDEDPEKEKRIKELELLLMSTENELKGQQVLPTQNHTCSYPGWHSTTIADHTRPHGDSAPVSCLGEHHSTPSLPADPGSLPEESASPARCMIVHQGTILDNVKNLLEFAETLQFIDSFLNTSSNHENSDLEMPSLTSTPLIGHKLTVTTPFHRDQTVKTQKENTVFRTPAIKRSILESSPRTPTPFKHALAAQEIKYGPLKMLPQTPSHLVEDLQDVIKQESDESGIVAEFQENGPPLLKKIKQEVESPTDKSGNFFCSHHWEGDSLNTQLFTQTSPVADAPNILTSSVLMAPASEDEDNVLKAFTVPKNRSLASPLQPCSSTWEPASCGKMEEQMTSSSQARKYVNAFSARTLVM
Sequence of Nuclear receptor subfamily 4 group A member 2 (Homo sapiens) (P43354 whole entry, looked up, the tested form may be a part): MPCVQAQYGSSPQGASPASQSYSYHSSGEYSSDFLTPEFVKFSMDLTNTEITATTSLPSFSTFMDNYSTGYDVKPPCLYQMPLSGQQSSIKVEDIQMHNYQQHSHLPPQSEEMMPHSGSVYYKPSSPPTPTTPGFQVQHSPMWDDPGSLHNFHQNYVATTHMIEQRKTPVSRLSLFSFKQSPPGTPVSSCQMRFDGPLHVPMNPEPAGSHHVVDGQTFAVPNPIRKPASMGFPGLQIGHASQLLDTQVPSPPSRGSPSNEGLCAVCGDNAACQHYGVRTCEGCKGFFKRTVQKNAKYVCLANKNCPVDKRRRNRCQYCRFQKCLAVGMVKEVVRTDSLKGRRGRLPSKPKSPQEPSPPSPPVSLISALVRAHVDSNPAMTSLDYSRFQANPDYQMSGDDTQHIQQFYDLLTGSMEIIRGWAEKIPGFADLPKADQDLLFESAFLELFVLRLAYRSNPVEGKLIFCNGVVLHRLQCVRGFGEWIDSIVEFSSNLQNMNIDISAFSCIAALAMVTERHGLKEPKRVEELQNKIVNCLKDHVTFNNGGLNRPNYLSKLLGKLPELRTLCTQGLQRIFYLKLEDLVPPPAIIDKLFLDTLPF
Sequence of Myc proto-oncogene protein (Homo sapiens) (P01106 whole entry, looked up): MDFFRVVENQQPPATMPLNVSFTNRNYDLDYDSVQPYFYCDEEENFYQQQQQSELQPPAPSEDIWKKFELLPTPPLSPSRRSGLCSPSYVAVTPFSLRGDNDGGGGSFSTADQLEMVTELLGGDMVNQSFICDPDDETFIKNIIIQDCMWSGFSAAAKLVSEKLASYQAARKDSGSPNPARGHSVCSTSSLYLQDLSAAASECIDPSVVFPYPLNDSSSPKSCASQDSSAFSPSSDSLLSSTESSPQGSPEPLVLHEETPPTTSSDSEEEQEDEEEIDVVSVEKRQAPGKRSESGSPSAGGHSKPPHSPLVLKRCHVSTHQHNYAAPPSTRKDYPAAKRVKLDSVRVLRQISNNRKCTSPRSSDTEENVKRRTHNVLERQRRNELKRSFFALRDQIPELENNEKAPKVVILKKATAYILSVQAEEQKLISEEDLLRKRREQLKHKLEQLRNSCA
Sequence of Hepatocyte nuclear factor 4-alpha (Homo sapiens) (P41235 whole entry, looked up, the tested form may be a part): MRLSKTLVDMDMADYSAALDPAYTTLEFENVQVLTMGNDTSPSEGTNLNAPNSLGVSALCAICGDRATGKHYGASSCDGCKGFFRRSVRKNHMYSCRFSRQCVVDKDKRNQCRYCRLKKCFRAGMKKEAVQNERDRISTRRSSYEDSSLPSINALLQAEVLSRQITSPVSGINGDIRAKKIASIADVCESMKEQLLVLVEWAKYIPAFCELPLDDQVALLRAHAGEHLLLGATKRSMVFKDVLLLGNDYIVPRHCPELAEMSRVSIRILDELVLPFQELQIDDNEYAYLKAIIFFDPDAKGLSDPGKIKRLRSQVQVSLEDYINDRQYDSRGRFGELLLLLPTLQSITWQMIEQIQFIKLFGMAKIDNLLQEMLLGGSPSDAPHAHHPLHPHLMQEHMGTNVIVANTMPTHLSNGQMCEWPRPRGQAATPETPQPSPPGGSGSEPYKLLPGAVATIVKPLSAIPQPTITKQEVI
Sequence of Oxysterols receptor LXR-beta (Homo sapiens) (P55055 whole entry, looked up, the tested form may be a part): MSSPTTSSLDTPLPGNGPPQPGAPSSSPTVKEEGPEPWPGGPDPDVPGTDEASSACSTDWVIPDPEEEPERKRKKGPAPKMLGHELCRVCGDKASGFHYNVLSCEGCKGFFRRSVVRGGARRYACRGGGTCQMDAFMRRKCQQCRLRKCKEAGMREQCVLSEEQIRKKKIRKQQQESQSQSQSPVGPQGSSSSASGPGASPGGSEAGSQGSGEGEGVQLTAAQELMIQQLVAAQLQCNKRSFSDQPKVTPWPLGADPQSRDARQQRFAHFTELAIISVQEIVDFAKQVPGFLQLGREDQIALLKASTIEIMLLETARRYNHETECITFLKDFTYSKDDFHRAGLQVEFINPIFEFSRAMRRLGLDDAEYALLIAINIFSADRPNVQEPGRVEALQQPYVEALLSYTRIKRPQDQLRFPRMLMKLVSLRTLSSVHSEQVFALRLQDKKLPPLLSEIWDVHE
Sequence of Bile acid receptor (Homo sapiens) (Q96RI1 whole entry, looked up, the tested form may be a part): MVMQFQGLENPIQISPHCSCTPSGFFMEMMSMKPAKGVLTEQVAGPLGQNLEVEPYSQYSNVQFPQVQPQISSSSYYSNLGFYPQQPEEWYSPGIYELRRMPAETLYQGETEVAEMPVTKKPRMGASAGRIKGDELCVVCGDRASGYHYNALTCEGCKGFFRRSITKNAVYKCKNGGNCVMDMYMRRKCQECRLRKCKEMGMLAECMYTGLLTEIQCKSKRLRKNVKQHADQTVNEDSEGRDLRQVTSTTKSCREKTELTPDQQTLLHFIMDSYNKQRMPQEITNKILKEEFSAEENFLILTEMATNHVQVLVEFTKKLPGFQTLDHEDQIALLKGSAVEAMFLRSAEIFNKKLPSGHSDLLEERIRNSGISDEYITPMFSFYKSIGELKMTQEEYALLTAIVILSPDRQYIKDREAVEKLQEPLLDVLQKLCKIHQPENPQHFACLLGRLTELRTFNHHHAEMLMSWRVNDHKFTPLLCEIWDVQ

CCOCCOCCO
not listed: [15] | [16] | [17] | [18] | [19] | [20]
inactive: all other assays above

CN(C)CCCN(C)CCCN(C)C
not listed: [1] | [2] | [14] | [16] | [17] | [18] | [19] | [20]
inactive: all other assays above

Nc1nc(=S)c2[nH]cnc2[nH]1
active: [8] 2.69 µM | [9] 35.5 µM
not listed: [1] | [2] | [7] | [15] | [20]
inactive: all other assays above

CCCCCCCCCCCCCCOS(=O)(=O)O
active: [14] 5.1 µM
not listed: [2] | [7] | [15] | [16] | [17] | [18]
inactive: all other assays above

S=c1[nH]c2ccccc2s1
active: [8] 54.9 µM | [9] 100 µM
not listed: [2] | [7] | [15] | [16] | [18] | [19] | [20]
inactive: all other assays above

O=C1NC(=O)C(c2ccccc2)(c2ccccc2)N1
not listed: [7] | [14] | [15] | [16] | [18] | [20]
inactive: all other assays above

O=C1CCCCC1
not listed: [15] | [16] | [20]
inactive: all other assays above

CCc1cc(C2=C(C(=O)O)N(c3ccccc3C(F)(F)F)S(=O)(=O)c3ccccc32)cc2c1OCO2
active: [8] 66.8 µM | [9] 61 µM | [11] 33.7 µM
inactive: [1] | [2] | [3] | [4] | [5] | [6] | [10] | [12] | [13]

C#CC(O)C(CC)CCCC (stereo not given)
active: [7] 67.2 µM | [8] 53.3 µM
not listed: [14] | [15] | [16] | [17] | [18] | [20]
inactive: all other assays above
